Source: PubChem (National Center for Advancing Translational Sciences (NCATS))
In the library only some 12% were active in any assay of this set; here they are far more common.
JMJD2A Tudor: qHTS Assay for Inhibitors of JMJD2A-Tudor Domain | Lysine-specific demethylase 4A (Homo sapiens), O75164 | AlphaScreen JMJD2A-Tudor / H3K4me3 peptide binding | Potency, µM (titrated, usually from 114 µM), hits mostly inhibitors | hit rate 4.4% among 390,000 | AID 504339, 2011; note: nearly all actives have a fitted effect of over 50% in size
HP1b chromo inh: HTS for Inhibitors of HP1-beta Chromodomain Interactions with Methylated Histone Tails; hit rate 0.56% among 390,000; AlphaScreen HP1-beta / biotin-H3K9me3 peptide binding; Potency, µM (titrated, usually from 114 µM), usual class: inhibitors; note: nearly all actives have a fitted effect of over 70% in size
Target sequence (P83916 whole entry, looked up): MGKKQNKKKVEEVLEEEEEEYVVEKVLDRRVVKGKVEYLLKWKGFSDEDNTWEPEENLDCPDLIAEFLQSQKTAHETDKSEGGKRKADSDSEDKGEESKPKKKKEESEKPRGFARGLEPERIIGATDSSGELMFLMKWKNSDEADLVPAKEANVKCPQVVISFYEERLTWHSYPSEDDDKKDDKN
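AlphaScreen: HP1-beta (50 nM) preformed 30 min with biotin-H3(1-18)K9me3 peptide (50 nM) in PBS pH 7.4, 0.01% Tween-20. Compound added for 30 min at RT, then streptavidin donor/nickel chelate acceptor beads (10 ug/mL) for 30 min.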
BAZ2B inh: qHTS Assay for Inhibitors of BAZ2B; Bromodomain adjacent to zinc finger domain protein 2B (Homo sapiens), Q9UIF8; AlphaScreen BAZ2B-H3K14Ac peptide displacement; Potency, µM (top dose mostly 114 µM), usual class: inhibitors; hit rate 4.4% among 360,000; note: nearly all actives have a fitted effect of over 60% in size
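Complex of BAZ2B and biotin-H3K14Ac (50 nM apiece) forms over 30 min at RT, then faces library compounds up to 110 uM for another 30 min; AlphaScreen beads added, 20 min dark incubation, luminescence read.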
G9a block: qHTS Assay for Inhibitors of Histone Lysine Methyltransferase G9a | Potency, µM (top dose mostly 102 µM), most hits filed as inhibitors | Histone-lysine N-methyltransferase EHMT2 (Homo sapiens), Q96KQ7 | G9a H3K9 monomethylation, AlphaScreen, 2 h | hit rate 8.8% among 350,000 | AID 504332, 2011; note: nearly all actives have a fitted effect of over 75% in size
Target sequence (Q96KQ7 913-1193 limits assumed): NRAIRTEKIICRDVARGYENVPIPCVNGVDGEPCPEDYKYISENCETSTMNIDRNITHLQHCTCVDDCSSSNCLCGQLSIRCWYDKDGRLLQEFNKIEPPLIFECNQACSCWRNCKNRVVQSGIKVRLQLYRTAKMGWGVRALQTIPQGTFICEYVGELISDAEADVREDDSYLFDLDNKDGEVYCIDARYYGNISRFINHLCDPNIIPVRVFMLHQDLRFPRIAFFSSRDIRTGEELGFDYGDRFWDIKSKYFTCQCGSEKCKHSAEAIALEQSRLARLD
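Signal arises when biotinylated H3K9 peptide, once monomethylated, bridges streptavidin donor and antibody-captured acceptor beads. Enzyme at 20 nM was preincubated 15 min with test compounds; peptide 500 nM and SAM 20 uM then reacted for 2 h.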
PLK1 PBD inh: qHTS for Inhibitors of PLK1-PDB (polo-like kinase 1 - polo-box domain): Primary Screen; Serine/threonine-protein kinase PLK1 (Homo sapiens), P53350; Plk1 PBD binding of FITC phosphopeptide, fluorescence polarization; Potency, µM, hits mostly inhibitors; hit rate 2.8% among 360,000; AID 720504, 2013; note: series mostly up to about 57 µM; nearly all actives have a fitted effect of over 65% in size
Sfp inh: qHTS Assay for Inhibitors of Bacillus subtilis Sfp phosphopantetheinyl transferase (PPTase) | hit rate 3.5% among 310,000 | Biochemical Sfp PPTase activity, qHTS | Potency, µM, usual class: inhibitors;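 note: the enzyme is Sfp with the accession as filed and its product quenches rhodamine fluorescence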
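Fluorescence-quenching assay: 15 nM Sfp-PPTase preincubated 15 min at room temperature with compound, then 5 uM rhodamine-CoA and 12.5 uM BHQ-2-labelled YbbR peptide added. Fluorescence (ex 525/em 598 nm) read at start and after 30 min; difference gives rate.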
Large screens that a line does not name were inactive. Calls come from the whole dose curve; as a rule, active = well fitted curve in the direction sought with a large enough effect; inconclusive = small, poorly fitted or top-dose-only effect, or another doubt; inactive = no such curve, though single readings can be large; an effect the other way counts as inactive or inconclusive.

COC(=O)C1=C(C)N(CCc2ccccc2)C(=O)/C1=C\c1ccco1	JMJD2A Tudor 40µM, BAZ2B inh 35µM, G9a block 32µM, Sfp inh 50µM
COc1cccc(C(=O)Nc2cc(-c3cn4cccnc4n3)ccc2C)c1	G9a block 32µM
O=[N+]([O-])c1ccc(-c2cn(-c3ccccc3)c(=S)[nH]2)cc1	G9a block inconclusive
COc1ccc2c(c1)C(=O)/C(=C/C=C/c1ccccc1)CC2	G9a block 32µM
Cn1c(=O)c2cc(S(=O)(=O)NC(Cc3ccccc3)C(=O)Nc3ccc(F)cc3)ccc2n(C)c1=O (centres undefined)	BAZ2B inh inconclusive (no result: PLK1 PBD inh, Sfp inh)
N#C/C(=C/c1ccccc1[N+](=O)[O-])c1nc(C2CC2)cs1	JMJD2A Tudor 89µM, HP1b chromo inh inconclusive, BAZ2B inh 10µM, G9a block inconclusive
O=C(NCc1ccc(F)cc1)C(=O)Nc1ccc2nc3n(c(=O)c2c1)CCCCC3	none (no result: PLK1 PBD inh, Sfp inh)
O=c1c2ccccc2nnn1CSc1nc2ccccc2[nH]1	none
Cc1cccc(N2CCN(C(=O)c3ccc4[nH]c(C)c(C)c4c3)CC2)c1C	JMJD2A Tudor inconclusive (no result: BAZ2B inh, G9a block, Sfp inh)
COc1ccc(CC(=O)OCC(=O)Nc2cc(Cl)ccc2C)cc1	none (no result: BAZ2B inh, G9a block, Sfp inh)
CC1(C)CC2CC(C)(CN2Cc2c(O)ccc3ccccc23)C1 (centres undefined)	G9a block 10µM, PLK1 PBD inh inconclusive
Cc1sc(NC(=S)NC(=O)c2ccccc2)c(C#N)c1C	PLK1 PBD inh 12µM (no result: BAZ2B inh, G9a block, Sfp inh)
CN(C)CCCN(C(=O)CCOc1ccccc1)c1nc2ccc(F)cc2s1	G9a block 28µM, PLK1 PBD inh inconclusive (no result: BAZ2B inh)
COc1ccccc1-c1nnc2n1N=C(C)CS2	JMJD2A Tudor 56.2µM, G9a block 20µM
COC(=O)c1ccc(C2N=C(c3cccs3)CC(c3ccccc3O)N2)cc1 (centres undefined)	G9a block 44.7µM
CCOc1ccc(CNC(=O)C2CCN(c3nnc(C)c4c(C)n(-c5ccc(C)cc5)nc34)CC2)cc1	JMJD2A Tudor inconclusive, BAZ2B inh 56µM, G9a block 22µM, Sfp inh inconclusive
Cn1nc(C(F)(F)F)c2cc(C(=O)O)sc21	none
COCCNC(=O)C1(C(F)(F)F)C/C(=C/CCO)CCCO1 (centres undefined)	none (no result: BAZ2B inh, G9a block, PLK1 PBD inh)
Cc1cccc(CN2C(=O)N/C(=C/c3ccc(C)s3)C2=O)c1	none
O=C(NC1CCCCC1)C(Cc1ccccc1)NS(=O)(=O)c1cccs1 (centres undefined)	none
O=C(O)c1cc(N/N=C/c2cccc3ccccc23)ccc1Cl	G9a block inconclusive
COc1cc(/C=N/Nc2nc(=O)[nH]nc2C)cc(OC)c1O	JMJD2A Tudor inconclusive, G9a block inconclusive, PLK1 PBD inh 21.2µM, Sfp inh 35.5µM
COc1ccc(NS(=O)(=O)c2ccc3c(c2)CCN3C(=O)CCC(=O)O)cc1Cl	none (no result: PLK1 PBD inh, Sfp inh)
COc1ccc(/C(C)=N/NC(=O)CNC(=O)/C=C\c2ccco2)cc1	JMJD2A Tudor inconclusive, BAZ2B inh 79µM, PLK1 PBD inh inconclusive
CN(C)S(=O)(=O)c1cccc(N=C2NN=C(c3ccccc3)CS2)c1	HP1b chromo inh inconclusive, G9a block 35µM, PLK1 PBD inh inconclusive
COc1ccccc1NCCC(=O)OCC(=O)NC1CCCCC1	G9a block 3.55µM
O=C(COC(=O)c1cc(Br)ccc1O)Nc1cccnc1Cl	G9a block inconclusive (no result: Sfp inh)
COc1cc(NC(=S)Nc2cccnc2)cc(OC)c1OC	G9a block 50.1µM, Sfp inh inconclusive
Cc1ccccc1-n1nc2c(c1NC(=O)c1cc3ccccc3o1)CS(=O)(=O)C2	G9a block 45µM (no result: Sfp inh)
